What was measured:
Experiment in all cases: DAPPL (digital affinity profiling via proximity ligation, sequencing); 10 mM Tris-HCl pH 7.5, 50 mM NaCl, 1 mM DTT, 4% glycerol, room temperature, 30 min; GST-TFs on glutathione beads, 16-mer random dsDNA library, 0.1% formaldehyde crosslink after washing; high values mean tight binding
Conditions in all cases: protein: recombinant; tags: N-terminal GST; dsDNA, one strand shown
ERF = target: T1, ERF (Homo sapiens, UniProt P50548 1-548)
T1 sequence: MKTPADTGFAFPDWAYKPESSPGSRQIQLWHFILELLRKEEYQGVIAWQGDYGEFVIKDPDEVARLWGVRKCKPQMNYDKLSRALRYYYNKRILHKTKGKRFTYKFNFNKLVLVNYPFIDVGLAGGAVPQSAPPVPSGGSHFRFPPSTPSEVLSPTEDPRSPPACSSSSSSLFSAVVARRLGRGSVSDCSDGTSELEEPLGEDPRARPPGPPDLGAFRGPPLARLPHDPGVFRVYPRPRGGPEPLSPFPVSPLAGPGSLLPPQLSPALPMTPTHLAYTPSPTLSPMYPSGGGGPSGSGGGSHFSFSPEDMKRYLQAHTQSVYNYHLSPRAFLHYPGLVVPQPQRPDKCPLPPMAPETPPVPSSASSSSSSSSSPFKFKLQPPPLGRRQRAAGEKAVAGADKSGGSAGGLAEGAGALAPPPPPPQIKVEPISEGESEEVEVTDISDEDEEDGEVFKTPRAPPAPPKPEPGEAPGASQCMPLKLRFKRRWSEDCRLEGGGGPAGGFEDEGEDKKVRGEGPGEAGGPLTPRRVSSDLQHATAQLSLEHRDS
Summary of the method: (§1)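 Binding signal is defined as a hexamer's read frequency for one factor over its frequency for the tag-only sample. To obtain reads, GST-fused human transcription factors were expressed in yeast, captured on glutathione beads, barcoded with DNA and pooled with that sample. Pools met 200 nmole of a 16-mer random double-stranded DNA library in Tris/NaCl/DTT/glycerol buffer for 30 min at room temperature before washing, 0.1% formaldehyde crosslinking, proximity ligation (BsaI/T4 ligase, 1 h, 37 °C), PCR and Illumina NextSeq500 sequencing.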

ETV3L = target: T2, ETV3L (Homo sapiens, UniProt Q6ZN32 1-361)
T2 sequence: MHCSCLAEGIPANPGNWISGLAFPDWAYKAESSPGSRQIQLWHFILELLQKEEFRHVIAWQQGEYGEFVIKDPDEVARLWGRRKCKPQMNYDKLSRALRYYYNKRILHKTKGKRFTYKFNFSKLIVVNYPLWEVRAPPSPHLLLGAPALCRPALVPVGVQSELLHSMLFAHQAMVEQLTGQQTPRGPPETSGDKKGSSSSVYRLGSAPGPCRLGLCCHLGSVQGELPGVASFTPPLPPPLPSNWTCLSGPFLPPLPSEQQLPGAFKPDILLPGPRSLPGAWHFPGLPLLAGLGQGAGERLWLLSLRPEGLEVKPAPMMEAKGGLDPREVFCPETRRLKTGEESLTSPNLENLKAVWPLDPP
Summary of the method: as §1

ETS2 = target: T3, ETS2 (Homo sapiens, UniProt P15036 1-469)
T3 sequence: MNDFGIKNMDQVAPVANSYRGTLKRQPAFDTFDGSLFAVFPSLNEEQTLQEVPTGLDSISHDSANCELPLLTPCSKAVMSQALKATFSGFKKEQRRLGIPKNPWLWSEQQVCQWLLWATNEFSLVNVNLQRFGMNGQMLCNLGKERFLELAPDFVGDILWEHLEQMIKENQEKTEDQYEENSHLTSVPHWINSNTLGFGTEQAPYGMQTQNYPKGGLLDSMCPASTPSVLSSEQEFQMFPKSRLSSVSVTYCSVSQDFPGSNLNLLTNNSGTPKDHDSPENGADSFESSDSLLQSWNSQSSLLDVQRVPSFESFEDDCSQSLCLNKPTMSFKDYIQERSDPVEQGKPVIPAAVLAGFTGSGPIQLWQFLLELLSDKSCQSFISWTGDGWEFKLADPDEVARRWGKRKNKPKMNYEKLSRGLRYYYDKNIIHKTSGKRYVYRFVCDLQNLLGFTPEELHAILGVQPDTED
Summary of the method: as §1

SPDEF = target: T4, SPDEF (Homo sapiens, UniProt O95238 1-335)
T4 sequence: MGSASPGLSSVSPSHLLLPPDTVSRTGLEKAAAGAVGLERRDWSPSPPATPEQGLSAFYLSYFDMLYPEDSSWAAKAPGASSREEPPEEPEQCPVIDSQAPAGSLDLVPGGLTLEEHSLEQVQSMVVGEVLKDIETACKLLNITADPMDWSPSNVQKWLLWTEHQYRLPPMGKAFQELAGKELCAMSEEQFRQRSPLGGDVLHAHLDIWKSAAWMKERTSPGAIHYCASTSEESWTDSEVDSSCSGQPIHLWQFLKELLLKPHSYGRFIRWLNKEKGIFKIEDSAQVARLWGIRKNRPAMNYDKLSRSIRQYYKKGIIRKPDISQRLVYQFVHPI
Summary of the method: as §1

ETV3 = target: T5, ETV3 (Homo sapiens, UniProt P41162-2 1-143)
T5 sequence: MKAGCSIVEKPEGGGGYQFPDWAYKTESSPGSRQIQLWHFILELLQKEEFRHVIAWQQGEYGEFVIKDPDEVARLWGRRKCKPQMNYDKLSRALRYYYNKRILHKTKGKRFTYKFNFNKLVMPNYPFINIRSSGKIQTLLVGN
Summary of the method: as §1

ETV6 = ETV6 (Homo sapiens, UniProt P41212 1-452)
Chain of ETV6 (P41212 whole entry): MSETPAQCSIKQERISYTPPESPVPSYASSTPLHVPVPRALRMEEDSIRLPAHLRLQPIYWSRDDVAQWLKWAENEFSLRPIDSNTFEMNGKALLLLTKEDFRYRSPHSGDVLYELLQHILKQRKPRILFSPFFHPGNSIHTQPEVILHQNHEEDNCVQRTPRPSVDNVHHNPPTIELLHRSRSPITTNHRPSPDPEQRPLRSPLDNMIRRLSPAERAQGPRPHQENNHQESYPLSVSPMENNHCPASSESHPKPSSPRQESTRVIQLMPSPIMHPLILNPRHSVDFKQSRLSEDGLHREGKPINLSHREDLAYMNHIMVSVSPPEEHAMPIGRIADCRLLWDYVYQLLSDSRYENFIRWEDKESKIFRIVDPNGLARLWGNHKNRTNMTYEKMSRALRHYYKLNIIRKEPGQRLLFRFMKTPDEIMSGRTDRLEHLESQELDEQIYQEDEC
Summary of the method: as §1

ELF5 = target: T6, ELF5 (Homo sapiens, UniProt Q9UKW6-2 1-255)
T6 sequence: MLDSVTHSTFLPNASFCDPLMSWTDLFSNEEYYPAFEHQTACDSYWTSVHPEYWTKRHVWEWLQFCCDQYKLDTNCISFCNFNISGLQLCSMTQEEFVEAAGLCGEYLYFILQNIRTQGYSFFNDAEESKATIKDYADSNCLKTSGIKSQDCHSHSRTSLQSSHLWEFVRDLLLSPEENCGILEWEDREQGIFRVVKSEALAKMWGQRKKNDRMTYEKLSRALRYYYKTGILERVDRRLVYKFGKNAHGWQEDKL
Summary of the method: as §1

ETV7 = target: T7, ETV7 (Homo sapiens, UniProt Q9Y603 1-341)
T7 sequence: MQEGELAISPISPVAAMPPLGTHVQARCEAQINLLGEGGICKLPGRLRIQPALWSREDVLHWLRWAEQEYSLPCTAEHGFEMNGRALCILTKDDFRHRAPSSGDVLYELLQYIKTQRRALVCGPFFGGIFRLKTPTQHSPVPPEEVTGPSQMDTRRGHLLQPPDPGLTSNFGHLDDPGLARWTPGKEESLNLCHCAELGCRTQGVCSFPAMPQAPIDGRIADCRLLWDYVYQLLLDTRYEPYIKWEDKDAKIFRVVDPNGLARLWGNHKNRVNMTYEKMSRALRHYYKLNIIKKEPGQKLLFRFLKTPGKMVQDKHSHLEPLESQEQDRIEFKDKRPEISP
Summary of the method: as §1

Sequence | binding signal (ERF) | binding signal (ETV3L) | binding signal (ETS2) | binding signal (SPDEF) | binding signal (ETV3) | binding signal (ETV6) | binding signal (ELF5) | binding signal (ETV7)
TTTAGT | 1.03 fold enrichment (6-mer frequency, TF over GST control) | 1.09 fold enrichment (6-mer frequency, TF over GST control) | 1.04 fold enrichment (6-mer frequency, TF over GST control) | 1.04 fold enrichment (6-mer frequency, TF over GST control) | 1.11 fold enrichment (6-mer frequency, TF over GST control) | 1.12 fold enrichment (6-mer frequency, TF over GST control) |  | 
CAAAGC | 1.13 fold enrichment (6-mer frequency, TF over GST control) | 1.07 fold enrichment (6-mer frequency, TF over GST control) | 1 fold enrichment (6-mer frequency, TF over GST control) | 1.06 fold enrichment (6-mer frequency, TF over GST control) | 1.08 fold enrichment (6-mer frequency, TF over GST control) | 1.08 fold enrichment (6-mer frequency, TF over GST control) | 1.01 fold enrichment (6-mer frequency, TF over GST control) | 
ATGCTG | 1.16 fold enrichment (6-mer frequency, TF over GST control) | 1.13 fold enrichment (6-mer frequency, TF over GST control) | 1.18 fold enrichment (6-mer frequency, TF over GST control) | 1.11 fold enrichment (6-mer frequency, TF over GST control) | 1.09 fold enrichment (6-mer frequency, TF over GST control) | 1.08 fold enrichment (6-mer frequency, TF over GST control) | 1 fold enrichment (6-mer frequency, TF over GST control) | 
ATCGTC | 1.13 fold enrichment (6-mer frequency, TF over GST control) | 1.09 fold enrichment (6-mer frequency, TF over GST control) | 1.05 fold enrichment (6-mer frequency, TF over GST control) | 1.05 fold enrichment (6-mer frequency, TF over GST control) | 1.06 fold enrichment (6-mer frequency, TF over GST control) | 1.06 fold enrichment (6-mer frequency, TF over GST control) | 1.07 fold enrichment (6-mer frequency, TF over GST control) | 
CCAAAC | 1.08 fold enrichment (6-mer frequency, TF over GST control) | 1.12 fold enrichment (6-mer frequency, TF over GST control) | 1.1 fold enrichment (6-mer frequency, TF over GST control) | 1.11 fold enrichment (6-mer frequency, TF over GST control) | 1.11 fold enrichment (6-mer frequency, TF over GST control) | 1.07 fold enrichment (6-mer frequency, TF over GST control) | 1.09 fold enrichment (6-mer frequency, TF over GST control) | 
CAACGC | 1.05 fold enrichment (6-mer frequency, TF over GST control) | 1.07 fold enrichment (6-mer frequency, TF over GST control) | 1.07 fold enrichment (6-mer frequency, TF over GST control) | 1.08 fold enrichment (6-mer frequency, TF over GST control) |  | 1.03 fold enrichment (6-mer frequency, TF over GST control) |  | 1.09 fold enrichment (6-mer frequency, TF over GST control)
CTCGGT | 1.14 fold enrichment (6-mer frequency, TF over GST control) | 1.12 fold enrichment (6-mer frequency, TF over GST control) | 1.11 fold enrichment (6-mer frequency, TF over GST control) | 1.02 fold enrichment (6-mer frequency, TF over GST control) |  | 1.08 fold enrichment (6-mer frequency, TF over GST control) |  | 1.05 fold enrichment (6-mer frequency, TF over GST control)
CACACG | 1.12 fold enrichment (6-mer frequency, TF over GST control) | 1.21 fold enrichment (6-mer frequency, TF over GST control) | 1.12 fold enrichment (6-mer frequency, TF over GST control) | 1.16 fold enrichment (6-mer frequency, TF over GST control) | 1.1 fold enrichment (6-mer frequency, TF over GST control) | 1.18 fold enrichment (6-mer frequency, TF over GST control) | 1.04 fold enrichment (6-mer frequency, TF over GST control) | 
CGAAAA | 1.17 fold enrichment (6-mer frequency, TF over GST control) | 1.09 fold enrichment (6-mer frequency, TF over GST control) | 1.08 fold enrichment (6-mer frequency, TF over GST control) | 1.02 fold enrichment (6-mer frequency, TF over GST control) |  | 1.08 fold enrichment (6-mer frequency, TF over GST control) |  | 1.17 fold enrichment (6-mer frequency, TF over GST control)
GGTCTA | 1.07 fold enrichment (6-mer frequency, TF over GST control) | 1.11 fold enrichment (6-mer frequency, TF over GST control) | 1.05 fold enrichment (6-mer frequency, TF over GST control) | 1.08 fold enrichment (6-mer frequency, TF over GST control) | 1.05 fold enrichment (6-mer frequency, TF over GST control) | 1.04 fold enrichment (6-mer frequency, TF over GST control) | 1.04 fold enrichment (6-mer frequency, TF over GST control) | 
GGATCC | 1.06 fold enrichment (6-mer frequency, TF over GST control) | 1.15 fold enrichment (6-mer frequency, TF over GST control) | 1.22 fold enrichment (6-mer frequency, TF over GST control) | 2.07 fold enrichment (6-mer frequency, TF over GST control) | 1.13 fold enrichment (6-mer frequency, TF over GST control) | 1.08 fold enrichment (6-mer frequency, TF over GST control) | 1.13 fold enrichment (6-mer frequency, TF over GST control) | 
